Assay outcomes from PubChem.
USP10 inh – inhibitors of human USP10 deubiquitinase; Ubiquitin carboxyl-terminal hydrolase 10 (Homo sapiens), Q14694; purified USP10, Ub-rhodamine fluorescence, 60 min; inhibition, % at 20 µM; 47,000 tested, 1.1% active; AID 1645856, 2021
Target sequence (Q14694 whole entry, looked up): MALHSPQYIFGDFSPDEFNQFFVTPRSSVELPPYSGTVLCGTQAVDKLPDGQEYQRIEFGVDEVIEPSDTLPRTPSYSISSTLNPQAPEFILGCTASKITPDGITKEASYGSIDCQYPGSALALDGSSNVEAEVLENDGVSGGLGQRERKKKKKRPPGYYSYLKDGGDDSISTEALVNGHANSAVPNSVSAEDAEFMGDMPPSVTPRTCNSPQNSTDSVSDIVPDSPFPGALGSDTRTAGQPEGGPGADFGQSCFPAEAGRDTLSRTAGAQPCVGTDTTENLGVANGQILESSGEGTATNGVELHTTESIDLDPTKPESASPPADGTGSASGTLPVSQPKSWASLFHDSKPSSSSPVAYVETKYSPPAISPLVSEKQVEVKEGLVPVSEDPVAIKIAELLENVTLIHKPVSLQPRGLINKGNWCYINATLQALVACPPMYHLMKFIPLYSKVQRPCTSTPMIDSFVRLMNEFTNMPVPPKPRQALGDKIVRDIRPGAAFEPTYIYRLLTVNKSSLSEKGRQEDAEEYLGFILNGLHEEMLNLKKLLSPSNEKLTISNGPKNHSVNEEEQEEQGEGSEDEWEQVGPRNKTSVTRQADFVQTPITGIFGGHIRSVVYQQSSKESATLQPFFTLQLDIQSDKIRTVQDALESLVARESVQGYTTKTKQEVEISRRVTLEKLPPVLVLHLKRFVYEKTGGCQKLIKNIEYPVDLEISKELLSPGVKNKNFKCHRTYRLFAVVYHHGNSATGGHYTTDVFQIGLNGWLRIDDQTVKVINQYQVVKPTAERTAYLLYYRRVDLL
USP17 inh – inhibitors of human USP17 deubiquitinase | Ubiquitin carboxyl-terminal hydrolase 17-like protein 5 (Homo sapiens), A8MUK1 | purified USP17, Ub-rhodamine cleavage fluorescence, 3 h | inhibition, % at 50 µM | 47,000 tested, 6.5% active | AID 1645855, 2021
USP28 inh – inhibitors of human USP28 deubiquitinase; AID 1645857, 2021; purified USP28, Ub-rhodamine cleavage fluorescence, 30 min; 47,000 tested, 3% active; inhibition, % at 25 µM
USP30 block – inhibitors of human USP30 deubiquitinase; Ubiquitin carboxyl-terminal hydrolase 30 (Homo sapiens), Q70CQ3; AID 1645860, 2021; 47,000 tested, 5.3% active; purified USP30, Ub-rhodamine cleavage fluorescence; inhibition, % at 25 µM
USP8 inh – inhibitors of human USP8 deubiquitinase. purified USP8, Ub-rhodamine cleavage fluorescence, 30 min. 47,000 tested, 4.2% active. AID 1645853, 2021. Ubiquitin carboxyl-terminal hydrolase 8 (Homo sapiens), P40818. inhibition, % at 20 µM
The depositor's hits bear a star. In the library only some 14% were active in any assay of this set; here they are far more common. No stated cut-off is given here; in the data, active means inhibition above about 30%; inactive means the rest.

Screening Cc1ccc(/C=C/C(=O)Nc2ccc3c(c2)OCCO3)cc1 returned USP10 inh 10, USP17 inh -8, USP28 inh 80*, USP30 block -13 and USP8 inh -30.
O=C(O)CNC(=O)N1CCN2Cc3ccccc3CN(Cc3ccccc3)CC2C1 (configuration not stated) was read as USP10 inh -2, USP17 inh -69, USP28 inh -73, USP30 block -201 and USP8 inh -86.
Screening COc1cccc(-c2cn3c(-c4ccccc4)c(-c4ccccc4)nc3n2-c2ccccc2)c1 returned USP10 inh 0, USP17 inh 22, USP28 inh -9, USP30 block -7 and USP8 inh 77*.
For CCc1noc(C)c1C(=O)OC(C)C(=O)c1[nH]c(C)c(C(=O)OC)c1C (configuration not stated) the results were USP10 inh -1, USP17 inh 21, USP28 inh 14, USP30 block 0 and USP8 inh 7.
Screening CC(C)[C@@H](NC(=O)C1CCN(C(=O)[C@H](N)Cc2ccccc2)CC1)C(=O)NCc1ccccc1F returned USP10 inh -5, USP17 inh 12, USP28 inh 15, USP30 block 43* and USP8 inh -3.
Screening COc1ccc(Cl)cc1NC1c2ccccc2C(=O)N1c1ccc(C)cn1 (configuration not stated) returned USP10 inh 4, USP17 inh -1, USP28 inh -1, USP30 block -2 and USP8 inh -4.
c1csc(-c2nc(NCC3CCCO3)c3ccccc3n2)c1 (configuration not stated) was read as USP10 inh 0, USP17 inh 31*, USP28 inh 8, USP30 block 20 and USP8 inh 13.
Screening Cc1cccc(NC(=O)C2CCCN(c3cc(=O)n(C)c(=O)n3C)C2)c1 (configuration not stated) returned USP10 inh -4, USP17 inh -44, USP28 inh -8, USP30 block -24 and USP8 inh 4.
Screening CC1CCN(S(=O)(=O)c2ccc(-c3nnc(C(=O)N4CCCCC4)o3)cc2)CC1 returned USP10 inh -3, USP17 inh 0, USP28 inh -14, USP30 block -1 and USP8 inh -8.
Screening Cc1ccc2nc(CNC(=O)c3ccccc3-c3nc(-c4ccc(F)cc4)no3)[nH]c2c1 returned USP10 inh 10, USP17 inh 78*, USP28 inh 17, USP30 block -20 and USP8 inh 19.
`Cc1ccc(C(=O)N2CCCCC2c2nc(-c3ccncc3)no2)cc1` (configuration not stated) gave USP10 inh 0, USP17 inh 11, USP28 inh 14, USP30 block 9 and USP8 inh 2.
Screening O=C(NCc1cccc(F)c1)c1ccc2c(c1)NC(=O)C1CCCN21 (configuration not stated) returned USP10 inh -8, USP17 inh 48*, USP28 inh -12, USP30 block -59 and USP8 inh 67*.
`COc1cccc(Cn2cc(S(=O)(=O)N3CCCC3)ccc2=O)c1` gave USP10 inh 0, USP17 inh -13, USP28 inh -4, USP30 block -11 and USP8 inh -6.
Screening Cc1nc(C2CCNCC2)nc2c1CCC(=O)N2Cc1cccc(F)c1 returned USP10 inh 2, USP17 inh 6, USP28 inh 10, USP30 block 11 and USP8 inh 9.
Screening CCOc1ccc(-c2nnc(NC(=O)C3CCN(S(=O)(=O)c4ccc5c(c4)CCC5)CC3)o2)cc1 returned USP10 inh 44*, USP17 inh 9, USP28 inh 12, USP30 block 28 and USP8 inh -120.
For Cc1ccc(NC(=O)N2CCC3(CC2)N=C(c2ccccc2)C(=O)N3)cc1C the results were USP10 inh 4, USP17 inh 37*, USP28 inh 8, USP30 block 23 and USP8 inh 12.
`Cc1ccc(-n2ncc(C(=O)NCc3cccc(Cl)c3)c2C2CCNCC2)cc1Cl` gave USP10 inh 0, USP28 inh 24, USP30 block 44* and USP8 inh -161.
`Cc1ccc(NC(=O)c2noc3c2CCc2sccc2-3)cc1Cl` gave USP10 inh 11, USP17 inh 13, USP28 inh 11, USP30 block 20 and USP8 inh 20.
For CNC(=O)c1nc2c(s1)CCN(C(=O)c1cc(C)on1)CC2 the results were USP10 inh 0, USP17 inh 12, USP28 inh 12, USP30 block 16 and USP8 inh 18.
For Cc1cccc(S(=O)(=O)Nc2ccc3c(c2)N(C)C(=O)C(C)(C)CO3)c1 the results were USP10 inh 0, USP17 inh 7, USP28 inh 7, USP30 block 3 and USP8 inh 12.
`CCOC(=O)Cn1c(-c2ccc(Cl)cc2)ccc(C#N)c1=O` gave USP10 inh 6, USP17 inh 14, USP28 inh 16, USP30 block 30* and USP8 inh 31*.
Screening CCc1ccc(C(=O)COc2ncnc3sc(C)c(C)c23)cc1 returned USP10 inh -9, USP17 inh 15, USP28 inh -10, USP30 block -97 and USP8 inh 2.
`Cc1ccccc1Cn1cc(SCC(=O)Nc2ccc3c(c2)OCCO3)c2ccccc21` gave USP10 inh 9, USP17 inh 11, USP28 inh 50*, USP30 block 35* and USP8 inh 12.
For CCc1nnc(-c2cc(S(=O)(=O)N3CCN(c4ccccn4)CC3)c[nH]2)o1 the results were USP10 inh 23, USP17 inh 7, USP28 inh 16, USP30 block 17 and USP8 inh 40*.
Screening Cc1cccc(NC(=O)c2ccn(COc3ccc(F)cc3F)n2)c1C returned USP10 inh 10, USP17 inh 9, USP28 inh 51*, USP30 block 16 and USP8 inh 8.
For Cc1ccc2nc(NC(=O)/C=C/c3ccc4c(c3)OCO4)sc2c1 the results were USP10 inh 20, USP17 inh 19, USP28 inh 14, USP30 block 27 and USP8 inh 36*.
For CCn1cc(NC(=O)CN2CCCC(Cc3nc4ccc(F)cc4[nH]3)C2)c(C)n1 (configuration not stated) the results were USP10 inh 1, USP17 inh 4, USP28 inh 3, USP30 block 11 and USP8 inh 1.
Screening O=C(NC1CCCC1)c1cc(-c2cccnc2)n(-c2ccccc2)n1 returned USP10 inh 2, USP17 inh 24, USP28 inh 20, USP30 block 33* and USP8 inh 21.
`Cc1ccc(C(=O)c2cn(CC(=O)Nc3ccccc3)c3ccc(C)cc3c2=O)cc1` gave USP10 inh 36*, USP17 inh 53*, USP28 inh 1, USP30 block 14 and USP8 inh 62*.
